AmpC inh detg: qHTS Inhibitors of AmpC Beta-Lactamase (assay with detergent). P00811. AmpC hydrolysis of nitrocefin, absorbance 480 nm, 0.01% Triton. Potency, µM (top dose mostly 114 µM), for the others: at the top dose activity change, negative = inhibition, hits mostly inhibitors. hit rate 0.041% among 370,000. AID 485294, 2010;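 also: 0% = no-compound wells and -100% = no-enzyme wells; nearly all actives have a fitted effect of over 25% in size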
Target sequence (P00811 whole entry, looked up): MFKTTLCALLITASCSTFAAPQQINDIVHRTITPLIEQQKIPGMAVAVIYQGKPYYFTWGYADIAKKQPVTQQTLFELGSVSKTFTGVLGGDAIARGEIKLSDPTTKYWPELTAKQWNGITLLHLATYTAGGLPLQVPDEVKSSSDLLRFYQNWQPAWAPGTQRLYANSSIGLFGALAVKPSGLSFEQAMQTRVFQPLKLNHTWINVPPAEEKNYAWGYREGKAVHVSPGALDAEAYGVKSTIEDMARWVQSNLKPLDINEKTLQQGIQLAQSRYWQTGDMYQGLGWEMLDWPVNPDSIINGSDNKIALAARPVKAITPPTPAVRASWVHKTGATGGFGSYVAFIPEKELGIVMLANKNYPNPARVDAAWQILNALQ
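20 mM phosphate pH 7.0 + 0.01% (detergent screen) or 0.0001% Triton X-100; 5.3 nM AmpC reagent; cpd preinc 15 min RT; nitrocefin (800 uM stock) to start; A480 q20 s × 4 min; Activity was normalised to no-enzyme and no-compound control wells.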
Sm TGR inh: qHTS Assay for the Inhibitors of Schistosoma Mansoni Peroxiredoxins; hit rate 3% among 360,000; AID 485364, 2010; purified TGR, DTNB reduction, TNB absorbance 405 nm; Schistosoma mansoni thioredoxin glutathione reductase (TGR), Q962Y6; Potency, µM (series often up to 114 µM), inactives show at the highest dose activity change, negative = inhibition, hits mostly inhibitors; also: % is scaled to controls: 0 for no effect and ±100 for the full control effect; nearly all actives have a fitted effect of over 60% in size
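First, TGR (20 nM dispensed) and NADPH were mixed with compound. Second, a 15 min room-temperature incubation followed. Third, further NADPH and then DTNB were added to start the reaction. Finally, TNB absorbance was monitored kinetically.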
Pf growth 96h: Primary qHTS for delayed death inhibitors of the malarial parasite plastid, 96 hour incubation; P. falciparum luciferase reporter growth, 96 h; Potency, µM (titrated, usually from 28.7 µM), for the others: at the top dose activity change, negative = inhibition, most hits filed as inhibitors; hit rate 6.9% among 320,000; AID 504834, 2011; also: % is scaled to controls: 0 for no effect and ±100 for the full control effect
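Two parasite generations (96 h, 37 C, 5% CO2) of compound exposure in infected erythrocytes (0.05% parasitemia, 2% hematocrit). Luciferase-reporter P. falciparum; decreased luminescence indicates inhibited growth, aimed at apicoplast-acting delayed death.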
SARS PLpro yeast: qHTS of Yeast-based Assay for SARS-CoV PLP. S. cerevisiae expressing SARS-CoV PLpro, growth rescue. Potency, µM (highest dose often 32.9 µM), for inactives: at the highest dose activity, positive = growth rescue, hits mostly activators. hit rate 0.19% among 330,000. AID 485353, 2010; calls by dose curve; also: 0% is about no effect; nearly all actives have a fitted effect of over 55% in size
Pf growth 48h: Primary qHTS for delayed death inhibitors of the malarial parasite plastid, 48 hour incubation | hit rate 5.9% among 310,000 | Potency, µM (series often up to 28.7 µM), for the others: at the highest dose activity change, negative = inhibition, actives largely listed as inhibitors | AID 504832, 2011 | P. falciparum luciferase growth in erythrocytes, 48 h; also: % is scaled to controls: 0 for no effect and ±100 for the full control effect
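Here the parasites carry a stable luciferase gene and grow inside erythrocytes in Albumax-based RPMI medium with compound for one erythrocytic cycle. Activity is scored as loss of luminescent signal.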
AmpC inh no detg: qHTS Inhibitors of AmpC Beta-Lactamase (assay without detergent); P00811; AmpC nitrocefin hydrolysis, absorbance 480 nm, 0.0001% Triton; Potency, µM (highest dose often 57.1 µM), for inactives: top-dose activity change, negative = inhibition, hits mostly inhibitors; hit rate 0.52% among 330,000;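 also: plate controls were no compound for no effect and no enzyme for full effect; nearly all actives have a fitted effect of over 20% in size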
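AmpC (5.3 nM in the dispensed reagent) in 20 mM phosphate pH 7.0 with 0.01% (detergent screen) or 0.0001% Triton X-100 was preincubated with compounds for 15 min at room temperature. Nitrocefin was then added from an 800 uM solution, and hydrolysis was followed at 480 nm.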
* hit, by the source's call; ? = inconclusive; nt = no result given; [ ] = another dose, or the depositor's remark. Hits are enriched below; roughly 12% of the tested compounds scored in any of these assays. Unless noted, calls follow the shape of the dose curve; as a rule, active = well fitted curve in the direction sought with a large enough effect; inconclusive = small, poorly fitted or top-dose-only effect, or another doubt; inactive = no such curve, though single readings can be large; an effect the other way counts as inactive or inconclusive. Potency is read from the fitted curve at half-maximal effect.

SMILES | AmpC inh detg | Sm TGR inh | Pf growth 96h | SARS PLpro yeast | Pf growth 48h | AmpC inh no detg
COC(=O)c1cc2ccccc2c(-c2c(O)ccc3ccccc23)c1O | -10% | -2% | ? | -90% | 9.3µM* | -27%
COc1ccc(C)cc1NC(=S)NC(C)c1ccc(OC)c(OC)c1 (stereo not drawn) | -5% | 15% | -1% | -1% | ? | -19%
CCN1C(=O)N[C@@H](c2ccccc2)C1=O | nt | nt | 9%[12.8 µM] | nt | 0%[12.8 µM] | nt
COc1ccc(S(=O)(=O)N2CCN(c3nc(-c4cccnc4)nc4ccccc34)CC2)cc1 | 3% | -9% | 2.1µM* | 0% | 2.9µM* | 100%
CCOP(=O)(OCC)C(Nc1cccc(C(F)(F)F)c1)c1ccc(F)cc1 (stereo not drawn) | ? | -14% | ? | 3% | ? | 133%
COc1cccc2c1C(=O)c1c(O)c3c(c(O)c1C2=O)C[C@](O)(C(C)=O)C[C@H]3O[C@@H]1C[C@@H](N)[C@@H](O)[C@@H](C)O1 | -13% | -15% | 1.2µM* | nt | 0.93µM* | 158%
COc1ccc(NC(=O)CN2CCN(C(=O)N3CCOCC3)CC2)cc1 | -5% | -3% | 2.3µM* | -3% | 12% | -14%
N#Cc1ccccc1S(=O)(=O)N1CCN(c2nc(-c3cccnc3)nc3ccccc23)CC1 | 0% | -6% | 4.7µM* | 22% | 9.3µM* | 129%
CCCCc1ccc(NC(=O)CSc2nc3ccccc3nc2N2CCOCC2)cc1 | 23% | -1% | nt | nt | nt | nt
COc1ccc(C)cc1NC(=O)CN1CCN(S(=O)(=O)c2ccc(Cl)cc2)CC1 | 5% | 0% | ? | 2% | 12µM* | -3%
CCc1sc(NC(=O)c2cc3ccccc3oc2=O)nc1-c1cccs1 | -12% | 2% | ? | 1% | 9% | -27%
CCC(C)NC(=O)C1CCC(CNS(=O)(=O)c2ccccc2)CC1 (stereo not drawn) | ? | 11% | 0% | 1% | 5% | 2%
O=C1C=CC(=O)N1CCNc1ncc(C(F)(F)F)cc1Cl | ? | 0.4µM* | 0% | -5% | 6% | -13%
COc1cccc(NC(=O)CN(C)CC(=O)c2c(C)[nH]c3ccccc23)c1 | 0% | 18µM* | 12µM* | 3% | ? | -4%
CC(=O)Nc1ccc(NC(=O)CSc2nc3ccccc3c(=O)n2CCCN2CCOCC2)cc1 | nt | nt | nt | -5% | nt | -10%
COc1ccc2c(c1)C13CCCC[C@@H]1C(C2)N(C)CC3 (stereo partly drawn) | 5% | 4% | -25% | -1% | ? | -9%
COc1ccc(NC(=O)Cn2c(=O)oc3cc(Cl)ccc32)c(OC)c1 | 1% | -5% | ? | 2% | -5% | -20%
COC(=O)c1cccc(Nc2nc(-c3ccncc3)nc3ccccc23)c1 | 7% | 6% | ? | -5% | 1.9µM* | -15%
CC1CCN(C(=O)CSc2nnc(Cc3cccn3C)n2-c2ccc(F)cc2)CC1 | ? | -28% | 1% | 0% | ? | 6.3µM*
Oc1ccccc1-c1nc(N2CCCC2)c2ccccc2n1 | ? | 7% | 4.1µM* | 4% | nt | -24%
COCCn1c(=NC(=O)CSCC(=O)NC2CCCCC2)sc2cc(OC)ccc21 | -7% | 2% | -14% | -13% | ? | 1%
COc1ccc(OC)c(CNn2c(-c3cccc(C)c3)nc3ccccc3c2=O)c1 | -15% | -2% | 8.3µM* | -18% | nt | 13%
COC(=O)C(C)NC(=O)N1CCN(c2nnc(C)c3c(C)n(-c4ccc(Cl)cc4)nc23)CC1 (stereo not drawn) | 25% | 7% | nt | nt | nt | nt
CC(C)n1c(CCC(=O)O)ccc1-c1ccccc1 | ? | 18µM* | ? | 2% | nt | -23%
Cc1cc(OC(C)C(=O)Nc2ccncc2)ccc1Cl (stereo not drawn) | -1% | -20% | 9.3µM* | -15% | ? | -1%
